Out of some 5,500 compounds screened, about 2,000 (36%) were called active. About 18% were inconclusive and are not listed. No stated cut-off is given here; in the data, active means normalized growth mostly below about 0.91 (no sharp cut-off); inconclusive means no clear call, values can overlap the other calls; inactive means mostly above about 0.92. Some of the results follow.
Experiment: chemical genetic growth profiling, strain panel (AID 1159580);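 further: tested at 20 µM; growth read once vehicle control cultures reached saturation at 30 °C; 1 = growth at the plate median or of vehicle wells; lower values mean less growth of the strain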
Settings: S. cerevisiae deletion strains, growth OD

Measured: normalized growth

OC1CC2CCCC(C1)N2Cc1ccccc1 (configuration not stated)
inactive: locus YAL021C, strain ccr4, active compounds read low 1.01 | locus YAL026C, strain drs2, active compounds read low 0.993 | locus YAL030W, strain snc1, active compounds read low 1 | locus YBL061C, strain skt5, active compounds read low 0.932 | locus YBR009C, strain hhf1, active compounds read low 0.989 | locus YBR023C, strain chs3, active compounds read low 1 | locus YBR171W, strain sec66, active compounds read low 0.987 | locus YBR231C, strain swc5, active compounds read low 0.988 | locus YBR279W, strain paf1, active compounds read low 1 | locus YCL011C, strain gbp2, active compounds read low 1.01 | locus YCL016C, strain dcc1, active compounds read low 0.998 | locus YCL061C, strain MRC1, active compounds read low 0.997 | locus YCL069W, strain vba3, active compounds read low 1 | locus YCR088W, strain abp1, active compounds read low 1 | locus YDL005C, strain med2, active compounds read low 0.992 | locus YDL040C, strain nat1, active compounds read low 0.998 | locus YDR001C, strain nth1, active compounds read low 1 | locus YDR069C, strain doa4, active compounds read low 0.989 | locus YDR137W, strain rgp1, active compounds read low 0.974 | locus YDR159W, strain sac3, active compounds read low 0.963 | locus YDR195W, strain ref2 0.913 | locus YDR297W, strain sur2, active compounds read low 0.998 | locus YDR334W, strain swr1, active compounds read low 1.01 | locus YDR335W, strain msn5, active compounds read low 1 | locus YDR392W, strain spt3, active compounds read low 0.901 | locus YEL003W, strain gim4, active compounds read low 1 | locus YEL037C, strain rad23, active compounds read low 1 | locus YEL061C, strain CIN8 (second series), active compounds read low 1 | locus YER015W, strain faa2, active compounds read low 1 | locus YER016W, strain bim1, active compounds read low 0.986 | locus YER111C, strain swi4, active compounds read low 0.982 | locus YER155C, strain BEM2 (second series), active compounds read low 0.989 | locus YFR010W, strain ubp6, active compounds read low 1 | locus YGL167C, strain pmr1, active compounds read low 0.99 | locus YGL173C, strain kem1, active compounds read low 0.997 | locus YGL227W, strain vid30, active compounds read low 0.986 | locus YGL240W, strain doc1, active compounds read low 0.977 | locus YGL253W, strain hxk2, active compounds read low 0.989 | locus YHR013C, strain ard1, active compounds read low 0.953 | locus YHR027C, strain rpn1, active compounds read low 1 | locus YHR142W, strain chs7, active compounds read low 1.01 | locus YJL092W, strain hpr5, active compounds read low 1.02 | locus YJL095W, strain BCK1 (second series), active compounds read low 1 | locus YJL115W, strain asf1, active compounds read low 1 | locus YJL129C, strain trk1, active compounds read low 0.993 | locus YJL154C, strain vps35, active compounds read low 1 | locus YJL164C, strain tpk1, active compounds read low 1 | locus YJL166W, strain qcr8, active compounds read low 0.998 | locus YJL187C, strain SWE1, active compounds read low 1 | locus YKL160W, strain elf1, active compounds read low 1 | locus YKR026C, strain gcn3, active compounds read low 1 | locus YKR091W, strain srl3, active compounds read low 0.999 | locus YLL001W, strain dnm1, active compounds read low 0.986 | locus YLL026W, active compounds read low 0.988 | locus YLL041C, strain sdh2, active compounds read low 1 | locus YLR027C, strain aat2, active compounds read low 1 | locus YLR221C, strain rsa3, active compounds read low 1 | locus YLR258W, strain gsy2, active compounds read low 0.986 | locus YLR262C, strain YPT6 (second series), active compounds read low 0.956 | locus YLR320W, strain mms22, active compounds read low 0.99 | locus YLR342W, strain FKS1, active compounds read low 0.995 | locus YLR357W, strain rsc2, active compounds read low 0.959 | locus YLR370C, strain arc18, active compounds read low 1.01 | locus YLR384C, strain iki3, active compounds read low 0.996 | locus YML120C, strain ndi1, active compounds read low 1.02 | locus YMR058W, strain fet3, active compounds read low 1 | locus YMR125W, strain sto1, active compounds read low 0.988 | locus YMR129W, active compounds read low 0.994 | locus YMR205C, strain PFK2, active compounds read low 0.978 | locus YMR231W, strain pep5, active compounds read low 1 | locus YNL071W, strain lat1, active compounds read low 1.01 | locus YNL209W, strain ssb2, active compounds read low 1 | locus YNL248C, strain rpa49, active compounds read low 0.981 | locus YNL322C, strain KRE1 (second series), active compounds read low 1 | locus YNR049C, strain mso1, active compounds read low 0.999 | locus YOR001W, strain rrp6, active compounds read low 1.01 | locus YOR070C, strain gyp1, active compounds read low 0.995 | locus YOR080W, strain dia2, active compounds read low 0.998 | locus YOR083W, strain WHI5, active compounds read low 1.01 | locus YOR106W, strain vam3, active compounds read low 1 | locus YOR265W, strain rbl2, active compounds read low 0.99 | locus YOR270C, strain vph1, active compounds read low 0.99 | locus YOR290C, strain snf2, active compounds read low 0.955 | locus YPL051W, strain arl3, active compounds read low 1 | locus YPL078C, strain atp4, active compounds read low 1 | locus YPL106C, strain sse1, active compounds read low 0.98 | locus YPL240C, strain hsp82, active compounds read low 1

— PubChem BioAssay AID1159580 (chemical genetic matrix, 2015)
